In PubChem BioAssay (NCATS) one finds Potency and activity change, negative = inhibition data, which are given here for 13 compounds.

For one assay, the system named is C33A. Kind of assay: Primary qHTS to identify gynecologic anti-cancer compounds using libraries of approved drugs and bioactive compounds (AID 1345084). Also: nearly all actives have a fitted effect of over 55% in size. The settings on record: Gynecologic cancer cell panel viability, ATPlite luminescence, 48 h; series mostly up to 57.5 µM. A digest of the protocol: (§1)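 Cytotoxicity screen measuring ATP content by luciferase luminescence. Each compound is applied at five concentrations for 48 h at 37 C with 5% CO2.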
On the technique in general: Quantitative high-throughput screening tests each substance at several concentrations.

The next assay relates to CAOV3. The description is as above. The settings on record: Gynecologic cancer cell panel viability, ATPlite luminescence, 48 h; series mostly up to 57.5 µM. A digest of the protocol: as §1
In general terms: ATP-based viability assays read luminescence as a measure of living cells.

The subject of the next assay is CASKI. The description is as above. To be noted: Gynecologic cancer cell panel viability, ATPlite luminescence, 48 h; series mostly up to 57.5 µM. The essentials:
as §1

In the next assay the test system is Es-2. The assay is described as above. The settings on record: Gynecologic cancer cell panel viability, ATPlite luminescence, 48 h; series mostly up to 57.5 µM. The essentials: as §1
The subject of a further assay is JEG-3. The description is as above. To be noted: Gynecologic cancer cell panel viability, ATPlite luminescence, 48 h; series mostly up to 57.5 µM. The essentials:
as §1

A further assay has as its system SKOV3. Described as above. To be noted: Gynecologic cancer cell panel viability, ATPlite luminescence, 48 h; series mostly up to 57.5 µM. The essentials: as §1
The test system of another assay is Hek293T. The description is as above. The settings on record: Gynecologic cancer cell panel viability, ATPlite luminescence, 48 h, control line for the selectivity index; series mostly up to 57.5 µM. The essentials:
as §1

The subject of a further assay is OV90. The assay is described as above. To be noted: Gynecologic cancer cell panel viability, ATPlite luminescence, 48 h; series mostly up to 57.5 µM. A digest of the protocol: as §1
In the next assay the test system is PA-1. The description is as above. To be noted: Gynecologic cancer cell panel viability, ATPlite luminescence, 48 h; series mostly up to 57.5 µM. The essentials:
as §1

The test system of a further assay is Tov-21-G. The assay is described as above. The settings on record: Gynecologic cancer cell panel viability, ATPlite luminescence, 48 h; series mostly up to 57.5 µM. The essentials:
as §1

Another assay deals with Tov112D. The description is as above. To be noted: Gynecologic cancer cell panel viability, ATPlite luminescence, 48 h; series mostly up to 57.5 µM. A digest of the protocol: as §1
Another assay concerns HeLa. Described as above. The settings on record: Gynecologic cancer cell panel viability, ATPlite luminescence, 48 h; series mostly up to 57.5 µM. The essentials:
as §1

Assay [1] can be described thus: qHTS assay to identify inhibitors of the type 1 interferon - major histocompatibility complex class I in skeletal muscle: Counter screen cell viability and HiBit confirmation (AID 1347412). Also: nearly all actives have a fitted effect of over 60% in size. The settings on record: iHSKM muscle cells + IFN-b, HiBiT or CellTiter-Glo, 24 h. A digest of the protocol:
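Human myoblast knock-in line, 4.0 ng/ml IFN-beta stimulation, 24 h compound treatment. Endpoints: HiBiT lytic luminescence (HLA-B level) and CellTiter Glo (ATP). Dosing 12 concentrations, 3-fold steps, 46 uM highest final.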

Structures are written as SMILES. Inconclusive results are not listed. Unmarked numbers belong to inactive results. The source made the active and inactive calls. Calls follow the shape of the dose curve; as a rule, active = well fitted curve in the direction sought with a large enough effect; inconclusive = small, poorly fitted or top-dose-only effect, or another doubt; inactive = no such curve, though single readings can be large; an effect the other way counts as inactive or inconclusive.
% is scaled to controls: 0 for no effect and ±100 for the full control effect; potency is read from the fitted curve at half-maximal effect.

Take `Cc1cccc2c1NC(=O)C2(c1ccc(O)cc1)c1ccc(O)cc1`: the Potency result in the assay with C33A, in the assay on CAOV3, in the assay on CASKI, in the assay with Es-2, in the assay on JEG-3 and in the assay on SKOV3 was “inactive” each time.

As to `O=C(NCc1cccc(O)c1)Nc1nc(-c2ccncc2)cs1`, the Potency entry in the assay on C33A, in the assay on CAOV3, in the assay with CASKI, in the assay with Es-2, with Hek293T and with JEG-3 was “inactive” each time. The Potency result in the assay with OV90, with PA-1, in the assay on SKOV3, with Tov-21-G and in the assay on Tov112D was “inactive” in each case.

Take `CC(=O)OC1/C(C)=C/C(=O)C(OC(C)=O)C(C)(C)/C=C/C(C)C(=O)C2(OC(C)=O)CC(C)C(OC(=O)c3ccccc3)C12` (stereo not given): the Potency entry in the assay with C33A, with CAOV3, in the assay on CASKI, in the assay with HeLa, with Hek293T and in the assay with JEG-3 was “inactive” each time. In addition, the Potency result in the assay on OV90, in the assay on SKOV3, in the assay on Tov-21-G and in the assay on Tov112D was “inactive” in each case.

Turning to `COc1c2c(c(C)c3c1C(=O)OC3)OC1(C)CC(O)C(C(C)(C)O)C(C)(CCC(=O)O)C1C2` (stereo not given), the Potency result in the assay on C33A, in the assay with CAOV3, in the assay with CASKI, in the assay with Es-2, with Hek293T and in the assay on JEG-3 was “inactive” each time. The Potency result in the assay with OV90, with PA-1, with SKOV3, in the assay with Tov-21-G and with Tov112D was “inactive” each time.

Consider `CCOc1cc(C(=O)N2CCC(N3CCN(C)CC3)CC2)ccc1Nc1ncc2c(n1)N(C1CCCC1)c1ccccc1C(=O)N2C`, for which the Potency result in the assay on C33A, in the assay on CASKI, with Es-2, in the assay on HeLa, with Hek293T and with OV90 was “inactive” throughout. The Potency entry with Tov112D was “inactive”. The Potency was 31.6 µM (active) with CAOV3, 35.5 µM (active) with SKOV3 and 12.5 µM (active) in assay [1] (HiBiT). Besides, in assay [1] (Viability, at 45.9 µM (top of the series)), the activity change, negative = inhibition was -25.1%.

Consider `CS(=O)(=O)c1ccc(-c2nnc(/C=C/c3nnc(-c4ccc(C#N)cc4)o3)n2-c2ccccc2Cl)nc1`, for which the Potency entry in the assay on C33A, in the assay on CAOV3, with CASKI, with Es-2, in the assay on HeLa and in the assay on JEG-3 was “inactive” in each case. Besides, the Potency entry in the assay on OV90, in the assay with PA-1, with SKOV3, with Tov-21-G and in the assay on Tov112D was “inactive” each time.

Consider `COc1ccc2c(OC)c3ccoc3nc2c1OC`, for which the Potency result with C33A, in the assay on CAOV3, in the assay with CASKI, in the assay on Es-2, in the assay on Hek293T and in the assay on JEG-3 was “inactive” in each case. Also, the Potency entry in the assay with OV90, in the assay on PA-1, with SKOV3, in the assay with Tov-21-G and in the assay on Tov112D was “inactive” in each case.

Turning to `Cc1cc(Nc2ccc(NC(=O)c3ccc(Nc4ccnc5ccccc45)cc3)cc2)nc(N)n1`, the Potency in the assay on C33A was 5.62 µM (active); in the assay with CAOV3, 2.24 µM (active); with CASKI it was 3.55 µM (active); in the assay with HeLa, 11.2 µM (active); with Hek293T, 25.1 µM (active); with JEG-3, 28.2 µM (active). The Potency in the assay on OV90 is 3.98 µM (active); in the assay with PA-1, 20 µM (active); with SKOV3 it was 3.98 µM (active); in the assay on Tov-21-G, 10 µM (active); in the assay on Tov112D, 25.1 µM (active).

With `NC(=O)c1cnc(NCCc2ccc(O)c(Cl)c2)nc1NCc1ccccc1`, the Potency result with C33A, with CAOV3, in the assay with JEG-3 and with OV90 was “inactive” each time. Also, the Potency was 15.8 µM (active) in the assay on Es-2; 25.1 µM (active) with HeLa; 20 µM (active) with Hek293T; 10 µM (active) in the assay on PA-1; 7.94 µM (active) with Tov-21-G; 12.6 µM (active) with Tov112D.

With `Cc1ccc(NC(=O)c2ccc(CN3CC[C@H](N(C)C)C3)c(C(F)(F)F)c2)cc1Nc1nccc(-c2cncnc2)n1`, the Potency result in the assay with C33A, with CAOV3, with HeLa, in the assay with Hek293T, with JEG-3 and in the assay with SKOV3 was “inactive” each time. In addition, the Potency entry in the assay with Tov-21-G and in the assay on Tov112D was “inactive” each time. The Potency with OV90 is 5.01 µM (active).

Turning to `COc1ccc(-c2cnc3ccc(NCc4ccc(S(N)(=O)=O)cc4)nn23)cc1OC`, the Potency result in the assay with C33A, with CAOV3, in the assay with Es-2, in the assay with HeLa, in the assay on Hek293T and in the assay on JEG-3 was “inactive” each time. Also, the Potency result in the assay on Tov-21-G and in the assay with Tov112D was “inactive” in each case.

On to `O=C(NOCC(O)CO)c1ccc(F)c(F)c1Nc1ccc(I)cc1F` (stereo not given), for which the Potency entry in the assay with C33A, in the assay on CAOV3, with CASKI, in the assay on HeLa, with Hek293T and in the assay with JEG-3 was “inactive” in each case. The Potency result with SKOV3 and in the assay with Tov112D was “inactive” each time.

For the compound `CC(=O)O[C@@](C)(C(=O)/C=C/C(C)(C)O)[C@H]1[C@H](O)C[C@@]2(C)[C@@H]3CC=C4[C@@H](C=C(O)C(=O)C4(C)C)[C@]3(C)C(=O)C[C@]12C`, the Potency entry in the assay with C33A and in the assay on JEG-3 was “inactive” in each case. Moreover, the Potency in the assay on CAOV3 was 0.282 µM (active); in the assay on CASKI, 4.47 µM (active); in the assay with HeLa, 2.51 µM (active); in the assay on OV90, 4.47 µM (active); with PA-1, 11.2 µM (active); with Tov-21-G, 2.82 µM (active).
